PubChem BioAssay AID624330 (Southern Research Specialized Biocontainment Screening …, 2012)
The campaign covered roughly 340,000 compounds. About 2,100 (0.62%) were called active. Only a sample is shown. Results with a measured potency or affinity are listed apart. Values without a mark were called inactive.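 How the source made its calls: active means first-screen hits whose inhibition reached a set limit at any dose in the follow-up dose series; inconclusive means inhibition above the set first-screen limit but never retested; inactive means the rest.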

What follows are compounds tested against Rac GTPase-activating protein 1 (Homo sapiens) (UniProt Q9H0H5) (assay: MgcRacGAP GTPase-activating activity inhibitors, confirmation, biochemical, ADP Hunter fluorescence, primary and confirmatory (AID 624330;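 further: fluorescence reports GDP produced by GAP-driven GTP hydrolysis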)). Details: MgcRacGAP-stimulated Rac1 GTP hydrolysis, at 30 µM, stronger effect = higher value, GST-tagged Rac1 F28L mutant substrate.
Sequence of Rac GTPase-activating protein 1 (Homo sapiens) (Q9H0H5 whole entry, looked up): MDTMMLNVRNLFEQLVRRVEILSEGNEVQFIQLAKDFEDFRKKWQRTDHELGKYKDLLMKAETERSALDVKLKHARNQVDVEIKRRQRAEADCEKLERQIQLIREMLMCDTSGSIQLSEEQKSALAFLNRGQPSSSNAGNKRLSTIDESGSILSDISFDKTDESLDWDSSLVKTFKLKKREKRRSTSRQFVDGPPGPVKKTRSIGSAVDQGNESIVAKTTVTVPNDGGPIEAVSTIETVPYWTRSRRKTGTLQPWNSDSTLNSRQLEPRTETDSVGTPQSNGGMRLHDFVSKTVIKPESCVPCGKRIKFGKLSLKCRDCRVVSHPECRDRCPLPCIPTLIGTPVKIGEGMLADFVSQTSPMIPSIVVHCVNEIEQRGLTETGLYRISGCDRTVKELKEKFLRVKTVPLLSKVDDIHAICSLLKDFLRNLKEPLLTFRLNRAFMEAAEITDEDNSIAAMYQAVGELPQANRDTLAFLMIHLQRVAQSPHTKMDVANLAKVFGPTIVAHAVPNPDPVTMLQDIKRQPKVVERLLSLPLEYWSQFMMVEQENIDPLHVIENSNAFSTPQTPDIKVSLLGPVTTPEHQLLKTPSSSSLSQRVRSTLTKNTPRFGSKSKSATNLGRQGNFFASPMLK

Compound | inhibition
CC(=O)Nc1ccc(/C=N\NC(=O)CNS(=O)(=O)c2ccc([N+](=O)[O-])cc2)cc1 | 9.49%
O=C(CNC(=O)c1ccccc1Br)N/N=C/c1ccccc1O | 5.07%
O=C(CNS(=O)(=O)c1ccc([N+](=O)[O-])cc1)N/N=C\c1ccc(O)cc1 | 20.8%
O=C(N/N=C/c1ccc(Br)cc1)c1cc[n+](Cc2ccccc2)cc1 | 4.25%
CC(=O)Nc1ccc(/C=N/NC(=O)CNS(=O)(=O)c2ccccc2)cc1 | 9.41%
O=C(N/N=C/c1ccc(OCc2ccccc2)cc1)c1cc[n+](Cc2ccccc2)cc1 | 13.8%
O=C(CNS(=O)(=O)c1ccccc1)N/N=C\c1ccc(Cl)cc1 | 7.25%
O=C(CNC(=O)c1ccccc1Br)N/N=C/c1cccnc1 | 7.98%
COc1cc(C2N(c3cc(C)on3)C(=O)C3CCCN32)cc(OC)c1OC (stereo not drawn) | 4.47%
CCOC(=O)C(=O)/C(=C\N(C)C)c1onc(-c2c(F)cccc2Cl)c1C(=O)OC | 4.69%
CSc1nc(C)cc(OCC#N)n1 | 5.78%
Cc1cccc(NC(=S)N2CCN(S(=O)(=O)c3ccc(F)cc3)CC2)c1 | 8.03%
CCCCCCN1C[C@@H](n2cc(COC(=O)c3ccccc3)nn2)[C@H](O)C[C@@H]1c1ccc(Cl)cc1 | 8.49%
Nc1ccc(-c2cn3cccnc3n2)cc1 | -4.77%
COc1cccc(N2CCN(C(=O)CCc3nnc4ccc(N5CCCC5)nn34)CC2)c1 | 18%
O=C(COc1ccc(Cl)cc1)Nc1cc(S(=O)(=O)N2CCCCC2)ccc1N1CCCCC1 | -10.3%
C=CCNC(=O)c1snnc1-c1ccccc1 | 5.75%
O=C(C[n+]1ccccc1)N/N=C/c1ccc(C(=O)O)cc1 | 2.14%
O=C(Cn1cnc([N+](=O)[O-])n1)N/N=C/c1ccccc1O | 4.85%
O=C(C[n+]1ccccc1)N/N=C/c1ccc(Br)cc1 | -2.09%
O=C(Cn1cnc([N+](=O)[O-])n1)N/N=C/c1cc(Cl)ccc1O | 11.2%
CCN(CC)c1ccc(/C=N/NC(=O)Cc2cccs2)cc1 | 18.5%
COc1ccc(/C=N/NC(=O)Cc2cccs2)cc1 | 3.05%
CCOc1ccc(NC(=O)COc2cccc3cccnc23)cc1S(=O)(=O)N1CCCC1 | 5.24%

Compound | inhibition
CC(C)c1[nH]nc2c1C(c1cccs1)C(C#N)=C(N)O2 (stereo not drawn) | 8.28%
CC(C)(C)S(=O)(=O)c1cnc2c(S(=O)(=O)c3ccccc3)cnn2c1N | -3.04%
N#CCC(=O)Nc1ccc(C(=O)OCC(=O)N=c2sccn2Cc2ccccc2Cl)cc1 | 5.66%
CCOC(=O)c1c[nH]c(=O)c(Br)c1O | 4.86%
COc1ccc(NS(=O)(=O)c2cc(NC(=O)c3ccco3)ccc2N2CCCC2)cc1 | -4.14%
COc1ccc(C(=O)OCC(=O)Nc2ncc([N+](=O)[O-])s2)cc1OC | 21.6%
O=C(COC(=O)COc1ccccc1)Nc1ncc([N+](=O)[O-])s1 | 11.1%
C/C(=N\OC(=O)Nc1ccc(Cl)cc1)c1ccc(F)c(F)c1 | 6.77%
CCOC(=O)N1CCN(C(=O)Cc2cccs2)CC1 | 9.5%
COc1ccc(CN2C(=O)C(CC(=O)NCCCN(C)C)CC(C(=O)N(C)C)=C2C)cc1 (stereo not drawn) | 12.7%
Cc1sc2ncnc(N(C)Cc3cccs3)c2c1C | 10.9%
CN(CCc1ccccn1)c1ncnc2[nH]ncc12 | 6.58%
COc1ccc(CNC(=O)CCCn2nc([N+](=O)[O-])cc2C)cc1 | 9%
O=C1c2ccccc2C(=O)N1c1nc(-c2cccs2)cs1 | 13.9%
O=C1CCCCCCCN1Cc1ccccc1 | 1.03%
O=C1CCCCCN1Cc1ccccc1 | 3.56%
COc1ccc(NC(=O)Nc2ccon2)cc1OC | 7.89%
Cc1ccc(S(=O)(=O)N2CCN(Cc3ccco3)CC2)c(C)c1 | 3.78%
FC(F)(F)c1ccc(CN2CCN(Cc3ccco3)CC2)cc1 | 15.3%
COc1ccc(CN2CCN(C(=O)c3ccco3)CC2)cc1OC | 11.2%
CCCc1ccc(S(=O)(=O)N2CCN(Cc3ccco3)CC2)cc1 | 8.89%
Cc1cccc(CN2CCSCC2)c1 | 23.8%
CCc1ccc(S(=O)(=O)N2CCN(Cc3ccco3)CC2)cc1 | 6.82%
COc1ccc(CN2CCN(Cc3ccco3)CC2)cc1 | 29.8%
